This is part of a sample that, as a whole, favours compounds with a hit. Of some 83,000 tested, about 20% had one in any assay.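 Percent growth is the endpoint: 0 to 100 indicates growth inhibition (40 means 60% inhibition), 0 means no net growth, and negative values indicate cell death.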 Values without a mark were called inactive. Calls of active or inactive are those of the source. Rule for the calls: active = growth percent below 10; inactive = the rest.

Some test systems named below: T-47D breast; BT-549 breast; MDA-MB-435 melanoma; SW-620 colon; MCF7 breast; HCT-116 colon; HCC-2998 colon; KM12 colon.
Holding throughout (assay): NCI-60 one-dose screen, 48 h (100 = growth as untreated, 0 = no growth, -100 = all killed)
What all share (conditions): 10 µM unless noted

In the case of `COc1cnc2c(c1)C(=O)c1c-2n(CCCN2CCCC2)c(=O)c2cc(F)ccc12`, the growth is -4.54% (active) in the assay on T-47D breast; -6.57% (active) in the assay with BT-549 breast; 16% in the assay with MDA-MB-435 melanoma; -33.2% (active) with SW-620 colon; 3.93% (active) in the assay on MCF7 breast; -77.3% (active) in the assay on HCT-116 colon. For the same compound, the growth in the assay with HCC-2998 colon was 16.9%; in the assay on KM12 colon, -12.6% (active).

As to `CC1CC=CCC1C1OCC(C)(C)CO1` (stereo unspecified), the growth in the assay with T-47D breast was 75.3%; with BT-549 breast, 99.9%; with MDA-MB-435 melanoma, 105%; in the assay on SW-620 colon, 102%; with MCF7 breast, 101%; with HCT-116 colon it was 97.5%. For the same compound, the growth with HCC-2998 colon is 113%.

As for `c1ccc(-c2oc(-c3ccccc3)c3ccccc23)cc1`, the growth in the assay on T-47D breast is 101%; in the assay with BT-549 breast, 96.5%; in the assay on MDA-MB-435 melanoma it was 107%; in the assay on SW-620 colon, 109%; in the assay with MCF7 breast, 122%; with HCT-116 colon, 108%. The growth in the assay on HCC-2998 colon was 107%; with KM12 colon, 105%.

Regarding `CC1Cc2ccccc2N1C(=O)c1ccc(C(=O)c2ccccc2)cc1` (stereo unspecified), the growth in the assay with T-47D breast was 91.4%; in the assay on BT-549 breast, 84%; with MDA-MB-435 melanoma, 89.1%; in the assay with SW-620 colon, 95.1%; with MCF7 breast it was 103%; in the assay with HCT-116 colon it was 81.1%. For the same compound, the growth in the assay on HCC-2998 colon was 127%; in the assay with KM12 colon, 101%.

On to `O=C(Nc1cccc(Cl)c1)Nc1cccc(Cl)c1`, for which the growth in the assay on T-47D breast was 19.4%; in the assay on BT-549 breast it was 96.7%; in the assay with MDA-MB-435 melanoma, 88.8%; in the assay with SW-620 colon, 81%; with MCF7 breast, 64.3%; in the assay on HCT-116 colon, 42.5%. Besides, the growth with HCC-2998 colon is 72.6%; in the assay with KM12 colon it was 43.6%.

Regarding `Cc1cnc2nc(-c3ccc(N(C)C)cc3)cn2c1`, the growth with T-47D breast is 89.8%; with BT-549 breast, 112%; with MDA-MB-435 melanoma it was 96.3%; with SW-620 colon, 116%; with MCF7 breast, 92.1%; in the assay with HCT-116 colon, 97.2%. Besides, the growth in the assay on HCC-2998 colon was 111%; in the assay with KM12 colon, 104%.

For the compound `Nc1ccccc1-c1ccn[nH]1`, the growth in the assay with T-47D breast is 93.5%; in the assay on BT-549 breast, 91.2%; in the assay on MDA-MB-435 melanoma it was 93.2%; in the assay with SW-620 colon, 96.7%; with MCF7 breast it was 100%; in the assay on HCT-116 colon, 92.7%. Besides, the growth with HCC-2998 colon was 97.2%; in the assay with KM12 colon, 82.3%.

Turning to `O=C(O)c1ccc(CNS(=O)(=O)c2ccc3ccccc3c2)cc1`, the growth with T-47D breast is 100%; in the assay with BT-549 breast, 104%; with MDA-MB-435 melanoma it was 110%; in the assay on SW-620 colon, 99.8%; in the assay on MCF7 breast, 107%; with HCT-116 colon, 109%. Also, the growth in the assay on HCC-2998 colon is 271%; with KM12 colon it was 101%.

In the case of `COC(=O)C1CCN(S(=O)(=O)c2ccc(-c3ccccc3)cc2)CC1`, the growth in the assay with T-47D breast was 102%; in the assay with BT-549 breast, 129%; in the assay with MDA-MB-435 melanoma, 111%; in the assay with SW-620 colon, 102%; in the assay with MCF7 breast, 99.7%; in the assay on HCT-116 colon, 115%. Moreover, the growth in the assay with HCC-2998 colon was 103%; in the assay with KM12 colon, 102%.

On to `CC(=O)Nc1c(Cl)cc2c(c1Cl)Cc1cc([N+](=O)[O-])ccc1-2`, for which the growth in the assay with T-47D breast is 53.4%; in the assay on BT-549 breast, 84.4%; in the assay on MDA-MB-435 melanoma, 81%; in the assay with SW-620 colon it was 81.5%; in the assay with MCF7 breast it was 27.8%; in the assay with HCT-116 colon, 72.6%. The values for the growth in the assay on HCC-2998 colon and in the assay on KM12 colon were 87.4% and 78.2%, respectively.

As for `Cc1cc2c(cc1C)[n+](Cc1ccc3ccccc3c1)cn2Cc1ccc2ccccc2c1`, the growth was -56.4% (active) in the assay with T-47D breast; -86.9% (active) in the assay on BT-549 breast; -82.8% (active) with MDA-MB-435 melanoma; -84.1% (active) in the assay with SW-620 colon; -67.7% (active) in the assay on MCF7 breast; -96.4% (active) in the assay on HCT-116 colon. Moreover, the growth is -69.6% (active) with HCC-2998 colon and -85.3% (active) in the assay on KM12 colon.

For the compound `NS(=O)(=O)N(c1cc(C(F)(F)F)cc(C(F)(F)F)c1)C1CCN(Cc2ccc(C(F)(F)F)cc2)CC1`, the growth with T-47D breast was 29.5%; with BT-549 breast it was 37.4%; in the assay with MDA-MB-435 melanoma, -60.4% (active); in the assay on SW-620 colon, 19.9%; in the assay on MCF7 breast it was 9.31% (active); with HCT-116 colon, 2.21% (active). The growth is 3.6% (active) in the assay on HCC-2998 colon and 12.9% with KM12 colon.

For `CCCCNCCCN(CCCC)CCCNCCCC`, the growth in the assay on T-47D breast is 105%; in the assay on BT-549 breast, 97.2%; with MDA-MB-435 melanoma it was 94.3%; in the assay on SW-620 colon, 101%; in the assay on MCF7 breast it was 95.8%; in the assay on HCT-116 colon, 90.9%. Further, the figures for the growth in the assay with HCC-2998 colon and in the assay with KM12 colon were 103% and 107%, respectively.

In the case of `COc1cnc2c(c1)C(=O)c1c-2n(CCCN2CCNCC2)c(=O)c2cc(F)ccc12`, the growth with T-47D breast was 9.02% (active); in the assay on BT-549 breast, 4.74% (active); in the assay with MDA-MB-435 melanoma, -41.3% (active); in the assay with SW-620 colon it was -53.7% (active); with MCF7 breast, 11.7%; in the assay on HCT-116 colon, -82.5% (active). For the same compound, the growth in the assay with HCC-2998 colon is 2.69% (active); in the assay with KM12 colon it was -13.1% (active).

`COc1cnc2c(c1)C(=O)c1c-2n(CCCNC2=NCCS2)c(=O)c2cc(F)ccc12`: the growth is 19.1% with T-47D breast; 13.4% in the assay with BT-549 breast; 41.8% in the assay on MDA-MB-435 melanoma; -22% (active) in the assay on SW-620 colon; 3.19% (active) in the assay on MCF7 breast; -75.3% (active) in the assay on HCT-116 colon. Also, the growth is 65.5% with HCC-2998 colon and 46.7% with KM12 colon.

Consider `CCOC(=O)c1sc(NC(=O)COc2ccc(/C=C3\CCc4cc(OC)ccc4C3=O)cc2)nc1C`, for which the growth in the assay with T-47D breast is 86.6%; with BT-549 breast, 51.8%; with MDA-MB-435 melanoma, 87.1%; in the assay on SW-620 colon, 99.5%; with MCF7 breast it was 112%; with HCT-116 colon, 105%. For the same compound, the growth in the assay with HCC-2998 colon is 104%.

The record behind these values is PubChem BioAssay (NCI).
